This note sets out measurements from PubChem BioAssay (Tox21).

Test [1] in a line: Nuclear factor erythroid 2-related factor 2/antioxidant responsive element (Nrf2/ARE) small molecule agonists: luciferase reporter gene qHTS assay in human keratinocytes (AID 1919969). Note: nearly all actives have a fitted effect of over 35% in size.
Test [2] has as its target Gonadotropin-releasing hormone receptor (Homo sapiens) (UniProt P30968). Briefly: Human gonadotropin-releasing hormone receptor (GnRHR) small molecule agonists, calcium flux assay in GnRHR-HEK293 cells (AID 1920063). Note: nearly all actives have a fitted effect of over 35% in size. In a few lines:
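Intracellular calcium rise is the read-out: engineered human GnRHR HEK293 cells, dye-loaded, are exposed to DMSO-dissolved compounds and fluorescence at Ex/Em 480/540 is tracked for 3 min.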
(In general: A change in cytosolic calcium serves as a functional read-out for many receptors and channels.)

Test [3] deals with KiSS-1 receptor (Homo sapiens) (UniProt Q969F8). The experiment in a line: Human kisspeptin (KISS1R) small molecule agonists, calcium flux assay in KISS1R-HEK293 cells (AID 1920064; active = well fitted activation curve with a large enough effect in the repeat runs). In a few lines:
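Concentration-response testing used 15 concentrations in triplicate on human KISS1R-expressing HEK293 cells. Calcium-dependent fluorescence (Ex/Em 480/540) was followed kinetically for 3 min after compound transfer.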

Test [4] in a line: G protein-coupled receptor (GPCR) small molecule agonists, calcium flux assay: HEK293 wild type cell line counter screen (AID 1920065). In a few lines: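 Fluorescence intensity signals activation. After overnight (18 h) culture and a 1 h calcium dye load at 37 C, compounds are added by pin tool and the plate read at 480/540 nm for 3 min in 1 s steps.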
The nature of test [5]: p53 small molecule agonists, cell-based qHTS assay with human liver microsomes: qHTS cell viability counter screen (AID 1963579). Note: nearly all actives have a fitted effect of over 45% in size. In a few lines: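 Seed p53RE-bla cells at 4,000 per well; incubate 5 h at 37 C; add compound, human liver microsomes and NADPH; incubate 16 h at 37 C; add CellTiter-Glo; after 30 min at room temperature, read luminescence.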
(In qHTS, concentration-response curves come from the screen itself.)

A short description of test [6]: p53 small molecule agonists, cell-based qHTS assay with rat liver microsomes: qHTS cell viability counter screen (AID 1963580). Note: nearly all actives have a fitted effect of over 45% in size. In a few lines: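 Luminescent ATP readout (CellTiter-Glo, 30 min at room temperature) reports viability of p53RE-bla HCT-116 cells after 16 h at 37 C with test compounds under metabolic activation by rat liver microsomes and NADPH at 0.5 mg/mL final each.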

Test [7] is described as follows: p53 small molecule agonists, cell-based qHTS assay: qHTS cell viability counter screen (AID 1963581). Note: nearly all actives have a fitted effect of over 45% in size. In a few lines: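 Luminescence from CellTiter-Glo, reflecting ATP content, serves as the cytotoxicity measure; it is taken after the 2 h reporter substrate step in HCT-116 p53RE-bla cells dosed for 16 h at 37 C.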
Test [8] can be described thus: p53 small molecule agonists, cell-based qHTS assay (AID 1963582; active = well fitted activation curve with a large enough effect in the signal ratio in the repeat runs, not every such curve was filed as active; the % refers to the signal ratio). In a few lines:
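After plating, p53RE-bla cells sat 5 h in the incubator; compounds or DMSO vehicle were pinned in; a 16 h incubation at 37 C followed; FRET substrate was added and, 2 h later at RT, fluorescence was measured.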

The target in test [9] is 5-hydroxytryptamine receptor 2A (Homo sapiens) (UniProt P28223). The experiment in a line: 5-hydroxytryptamine receptor 2A (HTR2A) small molecule agonists, cell-based qHTS assay (AID 1963587). Note: nearly all actives have a fitted effect of over 30% in size. In a few lines:
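HTR2A-CHO cells, plated 18 h at 37 C/5% CO2, dye-loaded 1 h at 37 C; compounds in DMSO added by pin tool (agonist mode). Intracellular calcium flux read as kinetic fluorescence on FDSS over 2 min at 1 s intervals.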

Test [10] concerns the target Muscarinic acetylcholine receptor M1 (Homo sapiens) (UniProt P11229). The experiment in a line: Cholinergic receptor muscarinic 1 (CHRM1) small molecule agonists, cell-based qHTS assay (AID 1963589). Note: nearly all actives have a fitted effect of over 35% in size. In a few lines: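 Fluorescent calcium dye reports M1 activation in stably transfected CHO cells. Compounds, 15 concentrations, added after 1 h dye loading at 37 C; kinetic reading at 1 sec intervals.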

The nature of test [11]: cAMP Responsive Elements (CRE) small molecule antagonists, cell-based qHTS assay (AID 1963591; active = well fitted inhibition curve with a large enough effect in the signal ratio in the repeat runs, not every such curve was filed as active; the % refers to the signal ratio). In a few lines:
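Stimulation used NKH477 at a final 0.25 uM for 3 h in compound-treated CRE-bla HEK293T cells, seeded 18 h beforehand. Reporter activity was measured with LiveBLAzer B/G FRET substrate after 2 h at room temperature.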

Test [12] deals with Beta-2 adrenergic receptor (Homo sapiens) (UniProt P07550). Briefly: Adrenergic beta2 receptor (ADRB2) small molecule antagonists, cell-based qHTS assay (AID 1963592). Note: series mostly up to about 92 µM; nearly all actives have a fitted effect of over 50% in size. In a few lines: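 Assay format: CHO-ADRB2 cells, 18-20hr seeding at 37C/5% CO2, then compound plus 1nM isoproterenol agonist mix for 0.5hr RT. Homogeneous time-resolved fluorescence cAMP detection after 1hr, expressed as 665/615 nm ratio.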

The target is the same in test [13]. The experiment in a line: Adrenergic beta2 receptor (ADRB2) small molecule agonists, cell-based qHTS assay (AID 1963593).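 Note: CHO cells stably overexpressing human ADRB2.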 In a few lines: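 CHO cells stably over-expressing ADRB2 were plated overnight at 37C, then dosed with compounds plus a stimulation mix containing 100uM IBMX and 25uM Ro-20-1724 for 0.5hr at room temperature. cAMP was measured by HTRF competition, 1hr.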

The target in test [14] is D(2) dopamine receptor (Homo sapiens) (UniProt P14416). The experiment in a line: Dopamine D2 receptor (DRD2) small molecule agonists, cell-based qHTS assay (AID 1963594). Note: nearly all actives have a fitted effect of over 35% in size. In a few lines: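 HEK293 cells stably expressing DRD2 were cultured 24 h at 37 C, then given Ro20-1724 (0.1 mM final) and compounds for 10 min at room temperature. NKH477 (200nM) was then added for 30 min. cAMP was read by HTRF.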

Test [15] shares this target. Briefly: Dopamine D2 receptor (DRD2) small molecule antagonists, cell-based qHTS assay (AID 1963595; active = well fitted inhibition curve with a large enough effect in the signal ratio in the repeat runs, with a control signal flat; the % refers to the signal ratio; note: potency is the fitted concentration of half-maximal effect). In a few lines: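 Antagonism was scored as restored cAMP in HEK293-DRD2 cells. These cells were stimulated with 200 nM NKH477 and 12 nM quinpirole for 30 min at room temperature, in the presence of 0.1 mM Ro20-1724.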
Test [16] in a line: p53 small molecule agonists, cell-based qHTS assay with rat liver microsomes (AID 1963578). In a few lines: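 Fluorescence from a beta-lactamase reporter under a p53 response element was measured after cells had been incubated 16 h at 37 C with test compound and rat liver microsomes plus NADPH (0.5 mg/mL final each).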
The nature of test [17]: cAMP Responsive Elements (CRE) small molecule agonists, cell-based qHTS assay (AID 1963590). In a few lines: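 Compound exposure lasted 3 h at 37 C/5% CO2 in CRE-bla HEK 293T cells grown in assay medium with 10% dialyzed FBS and 25 mM HEPES. Reporter signal came from LiveBLAzer B/G FRET substrate, 2 h, room temperature.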
Test [18] can be described thus: p53 small molecule agonists, cell-based qHTS assay with human liver microsomes (AID 1963577). In a few lines: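 Cells carrying a p53-responsive bla reporter were rested 5 h (37 C, 5% CO2) before compound transfer. Human liver microsomes plus NADPH, 0.5 mg/mL final apiece, supplied metabolism during the 16 h 37 C exposure.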
The target of test [19] is 5-hydroxytryptamine receptor 2A (Homo sapiens) (UniProt P28223). The experiment in a line: 5-hydroxytryptamine receptor 2A (HTR2A) small molecule antagonists, cell-based qHTS assay (AID 1963586). Note: nearly all actives have a fitted effect of over 45% in size. In a few lines: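 CHO cells stably expressing human HTR2A were plated for 18 h at 37 C, then loaded with calcium dye for 1 h. Compounds were preincubated 5 min at room temperature before DOI (4 nM solution) was added. Kinetic fluorescence was read for 3 min.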

The target in test [20] is Muscarinic acetylcholine receptor M1 (Homo sapiens) (UniProt P11229). The experiment in a line: Cholinergic receptor muscarinic 1 (CHRM1) small molecule antagonists, cell-based qHTS assay (AID 1963588). Note: nearly all actives have a fitted effect of over 40% in size. In a few lines:
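Compounds were tested at 15 concentrations in three independent runs. Dye-loaded CHRM1-CHO cells were exposed 5 min at room temperature before stimulation by acetylcholine added at 50nM. Intracellular calcium was read kinetically on FDSS for 3 min.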

Unmarked numbers belong to inactive results. Records with an inconclusive call do not appear. Calls of active or inactive are those of the source. Unless noted, calls come from the whole dose curve.

Chain of Beta-2 adrenergic receptor (Homo sapiens) (P07550 whole entry, looked up): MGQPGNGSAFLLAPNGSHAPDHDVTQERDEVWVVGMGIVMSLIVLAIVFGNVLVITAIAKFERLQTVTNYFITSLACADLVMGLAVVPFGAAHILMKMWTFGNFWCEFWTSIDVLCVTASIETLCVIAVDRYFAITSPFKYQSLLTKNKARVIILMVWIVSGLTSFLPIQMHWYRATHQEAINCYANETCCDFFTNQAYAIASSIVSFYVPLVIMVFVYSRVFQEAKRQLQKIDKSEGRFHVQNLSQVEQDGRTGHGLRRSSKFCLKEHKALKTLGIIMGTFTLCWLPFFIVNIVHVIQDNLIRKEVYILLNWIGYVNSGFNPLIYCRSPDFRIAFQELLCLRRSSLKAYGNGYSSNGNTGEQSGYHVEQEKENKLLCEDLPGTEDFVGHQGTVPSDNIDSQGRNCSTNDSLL
Chain of Muscarinic acetylcholine receptor M1 (Homo sapiens) (P11229 whole entry, looked up): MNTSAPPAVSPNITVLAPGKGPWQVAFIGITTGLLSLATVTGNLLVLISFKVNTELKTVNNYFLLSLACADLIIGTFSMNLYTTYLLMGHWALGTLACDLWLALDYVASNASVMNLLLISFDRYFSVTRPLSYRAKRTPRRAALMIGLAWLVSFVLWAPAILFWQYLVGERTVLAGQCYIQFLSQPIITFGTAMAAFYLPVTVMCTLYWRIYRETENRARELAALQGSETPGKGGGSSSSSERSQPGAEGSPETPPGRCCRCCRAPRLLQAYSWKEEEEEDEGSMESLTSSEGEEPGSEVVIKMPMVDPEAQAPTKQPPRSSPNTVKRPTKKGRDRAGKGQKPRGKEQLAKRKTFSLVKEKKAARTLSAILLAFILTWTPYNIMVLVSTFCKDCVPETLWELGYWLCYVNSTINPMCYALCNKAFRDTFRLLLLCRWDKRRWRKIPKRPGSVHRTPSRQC
Chain of Gonadotropin-releasing hormone receptor (Homo sapiens) (P30968 whole entry, looked up): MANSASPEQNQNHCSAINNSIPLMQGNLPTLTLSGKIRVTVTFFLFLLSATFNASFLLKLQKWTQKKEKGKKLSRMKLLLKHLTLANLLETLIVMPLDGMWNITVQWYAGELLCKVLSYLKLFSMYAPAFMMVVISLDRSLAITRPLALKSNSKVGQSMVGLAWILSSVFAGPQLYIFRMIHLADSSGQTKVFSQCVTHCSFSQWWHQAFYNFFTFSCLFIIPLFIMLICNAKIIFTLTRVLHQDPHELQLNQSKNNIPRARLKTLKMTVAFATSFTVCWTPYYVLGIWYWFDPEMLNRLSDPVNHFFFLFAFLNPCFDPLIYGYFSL
Chain of KiSS-1 receptor (Homo sapiens) (Q969F8 whole entry, looked up): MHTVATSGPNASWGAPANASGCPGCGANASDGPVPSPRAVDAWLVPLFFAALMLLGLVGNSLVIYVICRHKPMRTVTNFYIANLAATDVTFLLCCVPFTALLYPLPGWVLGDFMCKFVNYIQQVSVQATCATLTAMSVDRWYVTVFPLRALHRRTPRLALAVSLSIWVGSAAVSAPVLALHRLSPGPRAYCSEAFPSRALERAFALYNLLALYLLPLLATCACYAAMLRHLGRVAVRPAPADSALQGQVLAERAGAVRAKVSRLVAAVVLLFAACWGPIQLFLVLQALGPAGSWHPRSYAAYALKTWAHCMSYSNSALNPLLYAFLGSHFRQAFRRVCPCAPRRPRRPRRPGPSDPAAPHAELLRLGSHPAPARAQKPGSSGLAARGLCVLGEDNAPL
Chain of D(2) dopamine receptor (Homo sapiens) (P14416 whole entry, looked up): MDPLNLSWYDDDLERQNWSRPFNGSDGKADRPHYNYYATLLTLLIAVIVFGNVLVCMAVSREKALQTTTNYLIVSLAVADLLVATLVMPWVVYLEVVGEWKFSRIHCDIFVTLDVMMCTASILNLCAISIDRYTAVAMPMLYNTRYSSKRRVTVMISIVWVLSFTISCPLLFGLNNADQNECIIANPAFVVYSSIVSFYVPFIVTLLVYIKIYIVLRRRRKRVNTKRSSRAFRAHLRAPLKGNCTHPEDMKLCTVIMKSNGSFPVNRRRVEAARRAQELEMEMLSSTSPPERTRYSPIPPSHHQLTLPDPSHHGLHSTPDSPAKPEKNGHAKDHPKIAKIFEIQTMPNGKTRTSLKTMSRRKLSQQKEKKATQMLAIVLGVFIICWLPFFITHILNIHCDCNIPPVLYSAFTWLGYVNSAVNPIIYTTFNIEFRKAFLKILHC
Chain of 5-hydroxytryptamine receptor 2A (Homo sapiens) (P28223 whole entry, looked up): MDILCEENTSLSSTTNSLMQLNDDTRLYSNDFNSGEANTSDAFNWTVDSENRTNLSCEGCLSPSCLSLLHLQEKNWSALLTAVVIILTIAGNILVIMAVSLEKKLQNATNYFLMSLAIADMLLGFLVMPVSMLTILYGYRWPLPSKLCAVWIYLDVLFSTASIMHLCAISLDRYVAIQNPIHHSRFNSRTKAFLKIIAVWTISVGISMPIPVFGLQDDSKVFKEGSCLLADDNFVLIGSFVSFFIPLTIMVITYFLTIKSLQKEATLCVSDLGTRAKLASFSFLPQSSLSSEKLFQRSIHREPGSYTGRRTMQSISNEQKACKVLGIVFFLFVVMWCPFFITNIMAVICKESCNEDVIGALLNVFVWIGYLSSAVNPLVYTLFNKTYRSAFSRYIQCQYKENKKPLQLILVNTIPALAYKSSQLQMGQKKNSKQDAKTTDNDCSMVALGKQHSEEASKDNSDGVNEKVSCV

`CO[Si](OC)(OC)OC`: the Potency entry in test [1], in test [2], in test [5], in test [6], in test [7] and in test [8] was “inactive” each time. The Potency result in test [9], in [10], in test [11], in test [12], in test [13] and in [14] was “inactive” throughout. The Potency result in [15] was “inactive”. The result in test [3] and in test [4] was inactive.
As to `COC(=O)[C@@H]1[C@H]2C[C@H]3c4[nH]c5ccccc5c4CCN3C[C@@H]2CC[C@@H]1O`, the Potency entry in test [1], in [2], in [16], in [5], in test [6] and in test [7] was “inactive” in each case. Also, the Potency entry in test [8], in test [17], in [11], in test [13] and in test [14] was “inactive” throughout. Also, the outcome in test [3] and in test [4] was inactive. Moreover, the Potency in [15] is 23.7 µM (active).
As to `C[C@H]1C[C@H]2[C@@H]3CCC4=CC(=O)C=C[C@]4(C)[C@H]3C(=O)C[C@]2(C)[C@@]1(O)C(=O)CO`, the Potency entry in test [1], in [2], in test [18], in test [5], in [6] and in test [7] was “inactive” throughout. The Potency entry in test [8], in test [19], in test [9], in test [20], in test [10] and in test [17] was “inactive” each time. Also, the Potency result in test [11], in test [12] and in test [14] was “inactive” throughout. For the same molecule, the outcome in test [3] and in [4] was inactive.
As for `COc1ccc(S(=O)(=O)N2c3ccc(Cl)cc3[C@@](O)(c3ccccc3Cl)[C@H]2C(=O)N2CCC[C@@H]2C(N)=O)cc1OC`, the Potency result in test [1], in [2], in [18], in test [16], in test [6] and in [7] was “inactive” in each case. In addition, the Potency entry in [8], in [19], in [9], in test [20], in test [10] and in test [17] was “inactive” in each case. Also, the Potency result in [11], in [12], in test [13], in [14] and in test [15] was “inactive” throughout. Also, the outcome in [3] and in test [4] was inactive.
For the molecule `CCCCCCCCCCCC(C)=O`, the Potency entry in test [1], in [18], in test [16], in [5], in [6] and in test [8] was “inactive” in each case. The Potency result in [19], in test [9], in [20], in [10], in [17] and in test [11] was “inactive” in each case. The Potency entry in [12], in test [13], in [14] and in [15] was “inactive” each time. In addition, the outcome in test [3] and in [4] was inactive.
In the case of `CC(COC(C)(C)C)OCCCO` (stereo unspecified), the Potency result in [1], in test [2], in test [18], in test [16], in test [5] and in test [6] was “inactive” throughout. Moreover, the Potency entry in [7], in [8], in test [19], in test [9], in test [20] and in test [10] was “inactive” each time. Also, the Potency entry in test [17], in test [12] and in [14] was “inactive” each time. In test [3], the result was inactive.
Turning to `CC12CCCC=C1C(=O)OC2=O` (stereo unspecified), the Potency entry in test [1], in [2], in [18], in [16], in [5] and in [6] was “inactive” in each case. In addition, the Potency result in [7], in test [8], in test [9], in [20], in test [17] and in test [11] was “inactive” in each case. Moreover, the Potency result in [12], in [14] and in test [15] was “inactive” each time. For the same molecule, in [4], the outcome was inactive.
With `C=COCC1CCC(CO)CC1` (stereo unspecified), the Potency result in test [1], in test [18], in test [16], in [5], in [6] and in test [7] was “inactive” throughout. Further, the Potency entry in [8], in test [19], in test [9], in [20], in test [10] and in test [17] was “inactive” in each case. Also, the Potency result in test [12], in test [14] and in test [15] was “inactive” in each case. Also, the outcome in [4] was inactive.
